Among all 220,000 compounds or so, about 1,600 (0.73%) were called active. This excerpt belongs to a sample that is enriched for actives. Unmarked numbers belong to inactive results.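 Rule for the calls: active = inhibition above about 70% (limit read from the data); inactive = the rest.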
Each molecule was assayed against 14-3-3 protein zeta/delta (Bos taurus) (UniProt P63103) (assay: inhibitors of 14-3-3 zeta/Bad binding, primary screen, biochemical, TR-FRET, bovine 14-3-3 zeta (AID 781;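 note: 0% = full 14-3-3 plus peptide FRET controls and 100% = background without 14-3-3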)). Settings: TR-FRET 14-3-3zeta/Dy647-pBad peptide displacement, 1 h; at 21.7 µM; active compounds read high.
Sequence of 14-3-3 protein zeta/delta (Bos taurus) (P63103 whole entry, looked up): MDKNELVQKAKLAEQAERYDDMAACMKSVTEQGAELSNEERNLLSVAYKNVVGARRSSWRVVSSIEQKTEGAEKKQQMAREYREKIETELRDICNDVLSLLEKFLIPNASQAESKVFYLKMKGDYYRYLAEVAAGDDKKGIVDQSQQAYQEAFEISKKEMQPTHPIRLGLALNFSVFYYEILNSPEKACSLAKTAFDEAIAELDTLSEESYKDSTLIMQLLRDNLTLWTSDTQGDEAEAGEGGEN

**Q.** `O=C(Nc1ccccc1)N1CCN(Cc2ccccc2)CC1` was tested. Which inhibition did it give?
**A.** 77.4% (active)

**Q.** Which inhibition does the source give for `Cc1ccc2[nH]c3c(=O)n(Cc4ccccn4)cnc3c2c1` here?
**A.** -4.28%

**Q.** With `Cc1cc(=O)[nH]c(=S)[nH]1` as the molecule, how does the inhibition read?
**A.** 0.3%

**Q.** With `Cc1cccc(C(=O)Nc2ccc(C(=O)/C=C/c3cccs3)cc2)c1` as the molecule, how does the inhibition read?
**A.** 14.9%

**Q.** How did the inhibition turn out when `O=C(Oc1cccnc1)c1cc2ccccc2oc1=O` was run?
**A.** 17.9%

**Q.** How did the inhibition turn out when `Cc1nn(CC2CC2)c(=O)n1N(C)c1ncc(C(F)(F)F)cc1Cl` was run?
**A.** -11.7%

**Q.** `NC(N)=N/N=C/c1ccc(OCc2ccc(Cl)cc2Cl)cc1` was tested. Which inhibition did it give?
**A.** 98.2% [fluorescence artefact?] (active)

**Q.** With `COc1cc(OC)c(OC)cc1/C=N/Nc1ncnc2c1[nH]c1ccc(C)cc12` as the molecule, how does the inhibition read?
**A.** 94.3% (active)

**Q.** `Cc1ccc(-c2nc(SCC(=O)Nc3ccccc3OC(F)F)c3c(C)c(C(=O)O)sc3n2)cc1` was tested. Which inhibition did it give?
**A.** 80.4% (active)

**Q.** For `COc1cc(NC(=S)NCCSc2ccc(C)cc2)cc(OC)c1`, which inhibition is on record?
**A.** -12.2%

**Q.** Which inhibition does the source give for `CC(=O)NNC1=Nc2ccccc2N(C)C(C)C1` (centres undefined) here?
**A.** -5.76%

**Q.** How did the inhibition turn out when `CCOCN(C(=O)Cn1c(C(C)O)nc2ccccc21)c1c(C)cccc1CC` (centres undefined) was run?
**A.** -12.3%

**Q.** `Cc1nc(SCC(=O)Nc2cc(C)on2)c2c3c(sc2n1)CCCC3` was tested. Which inhibition did it give?
**A.** -9.48%

**Q.** For `O=c1cc(CO)oc(C(Nc2cccc(C(F)(F)F)c2)c2ccccn2)c1O` (centres undefined), which inhibition is on record?
**A.** 2.47%

**Q.** Which inhibition does the source give for `CCOc1ccc(N=C2NC(=O)S/C2=C\c2ccc(O)cc2)cc1` here?
**A.** 70.4% [fluorescence artefact?] (active)

**Q.** With `Cc1ccc2cc(C#N)c(NCCNC(=S)NCCCN3CCOCC3)nc2c1` as the molecule, how does the inhibition read?
**A.** -9.87%

**Q.** Which inhibition does the source give for `C/C(N)=C(/C#N)C(=O)COC(=O)c1cc(-c2ccccc2)nc2ccc(Br)cc12` here?
**A.** -9.11%

**Q.** How did the inhibition turn out when `COc1ccc(C)cc1S(=O)(=O)Nc1cccc(Cl)c1Cl` was run?
**A.** -10%

**Q.** Which inhibition does the source give for `CCC(=O)Nc1ccc(S(=O)(=O)NCC2CCCO2)cc1` (centres undefined) here?
**A.** -9.79%

**Q.** `C[C@@H]1C[C@@H]2O[C@H]2/C=C\C=C\C(=O)Cc2c(Cl)c(O)cc(O)c2C(=O)O1` was tested. Which inhibition did it give?
**A.** -2.99%

**Q.** How did the inhibition turn out when `Cc1ccc(CN2CCN(Cc3ccc(OCCO)cc3)CC2CCO)o1` (centres undefined) was run?
**A.** -4.12%

**Q.** With `CN1CCN(Cc2c(O)ccc3c2oc(=O)c2ccccc23)CC1` as the molecule, how does the inhibition read?
**A.** 0.82%

**Q.** Which inhibition does the source give for `Cc1ccc(OCC(=O)Nc2ccc(S(=O)(=O)Nc3ccccn3)cc2)cc1` here?
**A.** -3.5%

**Q.** With `O=C(COc1ccc(/C=N/NC(=O)c2ccc(O)cc2)cc1)Nc1ccc([N+](=O)[O-])cc1` as the molecule, how does the inhibition read?
**A.** 74.2% [fluorescence artefact?] (active)

**Q.** `CCOC(=O)c1cc2c(=O)n3ccccc3nc2n(CC(C)C)c1=NC(=O)c1c(-c2c(F)cccc2Cl)noc1C` was tested. Which inhibition did it give?
**A.** -8.06%

**Q.** Which inhibition does the source give for `COc1ccc(C(=O)Nc2cccnc2)cc1C(=O)Nc1cccnc1` here?
**A.** 2.89%

**Q.** Which inhibition does the source give for `COc1cc(/C=N/N=C(\N)c2nonc2N)cc(OC)c1OC` here?
**A.** -22.2%

**Q.** With `OCCN(Cc1ccccc1)Cc1ccc(Cl)cc1` as the molecule, how does the inhibition read?
**A.** 42.7%

**Q.** Which inhibition does the source give for `Cc1cccc(C(=O)Nc2ccc3c(c2)C(=O)N(CC(C)C)C3=O)c1` here?
**A.** -3.81%

**Q.** For `Cc1ccc2nc3n(c(=O)c2c1)CCC3`, which inhibition is on record?
**A.** -3.59%

**Q.** For `CCc1cc2c(N3CCN(c4nnc(CC)s4)CC3)ncnc2s1`, which inhibition is on record?
**A.** 76.6% (active)

**Q.** `Cc1cc(OCCCCOc2ccc(C#N)cc2)ccc1[N+](=O)[O-]` was tested. Which inhibition did it give?
**A.** -4.45%

**Q.** With `Cc1ccc(N2C(=O)CC(N3CCSCC3)C2=O)c(C)c1` (centres undefined) as the molecule, how does the inhibition read?
**A.** 0.9%

**Q.** For `O=C(CN1C(=O)NC2(CCCCCC2)C1=O)NC1CC1`, which inhibition is on record?
**A.** 8.5%

**Q.** Which inhibition does the source give for `NC1=NC(=O)S/C1=C\c1ccc(O)cc1` here?
**A.** -5.85%

**Q.** Which inhibition does the source give for `Cn1c(COc2ccc(Cl)cc2)nc2ccccc2c1=O` here?
**A.** 89.6% (active)

**Q.** Which inhibition does the source give for `CN(C)CCCNC(=S)NCc1ccc(Cl)cc1` here?
**A.** -10.2%

**Q.** For `N/C(=N\OC(=O)COc1ccc([N+](=O)[O-])cc1)c1ccc(Br)cc1`, which inhibition is on record?
**A.** 2.68%

**Q.** How did the inhibition turn out when `Cc1ccc(C(=O)/C=C/Nc2ccc(S(=O)(=O)Nc3onc(C)c3C)cc2)cc1` was run?
**A.** -24.4%

Source: PubChem BioAssay AID781 (Emory University Molecular Libraries Screening Center, 2007)
